Assay outcomes as filed in PubChem.
Hits are enriched below; roughly 4.3% of the tested compounds scored in any of these assays.
FAS-TE inh – FAS thioesterase (human) inhibition; P49327; recombinant FAS-TE, OMFH fluorogenic substrate, fluorescence endpoint; inhibition, % at 15 µM; actives 0.67% (n = 360,000);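 active means compounds whose normalised, plate-corrected inhibition of enzyme fluorescence in the single-dose primary screen is 50% or more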;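 further: 0% = DMSO with enzyme and 100% = substrate without enzyme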
NadD block – inhibitors of Staphylococcus aureus NadD; purified NadD enzyme, colorimetric absorbance read-out; inhibition, % at 20 µM; actives 0.78% (n = 360,000); in the data active means inhibition above about 26%
GRIN3A LBD mod – modulates the human NR3A ligand-binding domain | NR3A LBD differential scanning fluorimetry, Tm shift; 0% = protein alone, 100% = glycine-bound protein | Tm shift relative to glycine control, % at 25 µM | actives 2.5% (n = 340,000) | AID 1259313;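 active means melting temperature shift of at least 10% of the positive control shift, at one fixed dose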
rCAG RNA binder – r(CAG) repeat RNA binding. TO-PRO-1 dye displacement fluorescence. inhibition, % at 3 µM. actives 1.3% (n = 370,000);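 active means inhibition above the plate cutoff, the mean of all test compounds on that plate plus 3 SD, cut at about 35% in these data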;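 further: 0% = DMSO alone and 100% = 100 µM mitoxantrone as full dye displacement; higher means more dye released from RNA so lower well fluorescence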
* marks the source's active call; other numbers are inactive results; x = not tested or not shown.

SMILES	FAS-TE inh	NadD block	GRIN3A LBD mod	rCAG RNA binder
CC(C)NC(=O)c1onc(CSc2ccccc2)c1C(=O)O	-7.3	0.7	-2.1	1.4
Cc1cc(C)c(C(=O)Nc2ccc(S(=O)(=O)Nc3onc(C)c3C)cc2)c(C)c1	-3.5	-3.8	2.2	13.7
CCOC(=O)c1c(NC(=O)C2CC2)sc(C)c1CC	13.7	-1.2	11.5*	-0.6
Cc1[nH]c(=O)nc(SCc2cccc(Cl)c2)c1C#N	7.8	-1.5	-4.0	25.9
O=C(O)CCN1C(=O)/C(=C\c2cccc(OCc3ccccc3)c2)SC1=S	-101.1	7.4	10.9*	6.7
Cc1ccc(NC(=O)CCNC(=O)c2ccccc2Cl)cc1S(=O)(=O)N1CCCCCC1	0.1	-7.6	-1.6	1.0
C=CCC[C@@H](Cc1ccc(F)cc1)C(=O)OC[C@H](Cc1c[nH]c2ccccc12)NC(=O)[C@@H](CC=C)CC(=O)N[C@H](CO)Cc1ccccc1	7.8	-10.8	14.5*	0.8
O=C(Nc1ccc2nc(-c3ccco3)c(-c3ccco3)nc2c1)NC1CC1	-6.6	27.6*	-7.0	x
COC(=O)C1CN(CCO)CCS(=O)(=O)N1Cc1cn(Cc2ccccc2Br)nn1 (centres undefined)	x	x	x	1.7
O=C(N/N=C/c1ccc(OC(=O)c2ccccc2Cl)cc1)c1cc(O)cc(O)c1	7.1	16.9	12.6*	33.4
O=C(CC1SC(=Nc2cccc3ccccc23)N(Cc2ccccn2)C1=O)Nc1ccccc1Br (centres undefined)	44.5	20.8	-1.5	1.6
CCOc1ccc(S(=O)(=O)N2CCCC(C(=O)Nc3cccc(C)c3)C2)cc1 (centres undefined)	17.5	-6.6	-3.0	3.3
COc1cccc(C(=O)n2ccc3ccc(-c4ccc5ccn(C(=O)c6cccc(OC)c6)c5c4)cc32)c1	x	x	x	6.9
Cc1nc(-c2ccc(F)cc2)c(CC(=O)N(C)CC(=O)Nc2ccc(Cl)c(C(F)(F)F)c2)s1	32.6	3.0	12.1*	2.4
COCC(=O)N(Cc1ccccc1)c1ccccc1C(=O)Nc1cc(OC)ccc1OC	x	x	x	0.1
CCn1c(COc2cccc(C)c2)nnc1SCC(=O)Nc1cccc(C(=O)O)c1	-5.4	1.6	0.4	-0.6
CC(=O)Nc1nnc(SCC(=O)c2ccc3c(c2)Cc2ccccc2-3)s1	-4.1	14.3	14.9*	9.6
COc1ccc(NC(=O)c2cccc(OS(=O)(=O)N(C)C)c2)cc1	4.0	-2.8	11.7*	-1.6
COc1cccc(-c2cc(=O)c3cc(NC(=O)c4ccccc4)ccc3[nH]2)c1	-7.7	11.1	26.2*	1.7
CC(C)Cn1c(SCC(=O)N2CCc3ccccc3C2)nc2cc(Cl)ccc2c1=O	12.4	-5.0	14.1*	-0.4
CCCCN(CCCC)CCCNC(=O)Cn1cc(C)c(=O)[nH]c1=O	x	x	x	-2.0
O=C(O)c1ccccc1C(=O)Nc1n[nH]c(=S)s1	-7.3	-2.0	14.2*	3.3
C=CCN1C(=O)/C(=C/c2ccc(O)c(OC)c2)S/C1=N/c1nccs1	5.6	12.2	2.0	34.5
COc1ccc(N/C=C/C(=O)c2ccc(C)cc2)c([N+](=O)[O-])c1	1.9	0.6	20.4*	0.0
CC(COc1ccc(Br)cc1)CN1CCC(C(O)(c2ccccc2)c2ccccc2)CC1 (centres undefined)	x	x	x	5.8
SMILES	FAS-TE inh	NadD block	GRIN3A LBD mod	rCAG RNA binder
CN(C)c1nc(NCc2ccccc2)nc(SCC(=O)Nc2ccc(Cl)c(Cl)c2)n1	30.8	10.4	32.2*	1.4
Cc1cc(=O)[nH]c(SCC(=O)Nc2ccc(F)c(F)c2)n1	x	x	x	4.0
CCSC1=N/C(=C\c2ccc3c(c2)OCO3)C(=O)S1	-2.7	0.2	3.1	5.1
CC(C)(C)N(Cc1cn(CC2CCCCC2)nn1)S(=O)(=O)c1ccc(F)cc1Br	x	x	x	-2.4
O=C(OCC(=O)c1c[nH]c2ccccc12)c1cc2ccccc2cc1O	0.2	8.4	32.2*	28.1
Cc1ccccc1N=C1SC(CC(=O)Nc2ccc3ccccc3c2)C(=O)N1Cc1ccccn1 (centres undefined)	40.5	17.8	21.6*	11.6
O=C(/C=C1\SC(=O)N(CC(=O)Nc2ccc(Cl)cc2)C1=O)Nc1ccc(F)cc1	-10.3	7.4	36.0*	4.5
O=C(OCC12CC3CC(CC(C3)C1)C2)c1ccc(NCc2cc(O)ccc2O)cc1	40.4	11.7	11.8*	25.6
CC(C)NC(=O)Nc1ccc2c(c1)C(=O)N([C@H](C)CO)C[C@H](C)[C@@H](CN(C)S(=O)(=O)c1ccccc1)OCCCC[C@@H](C)O2	-6.5	7.7	x	1.0
COc1ccc(/C=N/Nc2cc(C)nc(-n3nc(C)cc3C)n2)cc1	4.7	5.5	-12.7	-6.3
O=C(Nc1ccccc1)Nc1ccc2snnc2c1	5.8	-5.3	31.9*	5.3
O=C(N/N=C\c1c(O)ccc2ccccc12)c1ccc(O)cc1	21.1	-4.1	40.8*	23.4
O=C(CN1C(=O)C(=O)N(Cc2ccccc2)C1=O)Nc1ccc(OC(F)F)cc1	-4.1	-3.8	15.7*	0.1
Nc1nonc1-n1nnc(C(=O)N/N=C/c2ccccc2)c1CSc1ccc(Cl)cc1	-2.8	11.2	29.7*	-0.4
CCOC(=O)c1ccc(NC(=O)Nc2ccc(OC)c(OC)c2)cc1	2.0	-2.9	16.1*	0.7
C/C(=N\NC(=O)c1cccc(S(=O)(=O)Nc2cccc(Cl)c2)c1)c1cccs1	10.4	13.8	14.1*	32.5
O=C1NC(NS(=O)(=O)c2ccccc2)(C(F)(F)F)C(=O)N1c1ccc(F)cc1 (centres undefined)	-3.2	-11.3	16.1*	1.1
Cc1nn(-c2ccccc2)c(/N=C/c2ccccc2O)c1-c1ccccc1	15.3	1.3	14.4*	-2.5
O=C(CSc1nnc(COc2ccccc2)n1-c1ccc(Cl)cc1)Nc1ccc(OCc2ccccc2)cc1	x	x	x	6.7
CCOC(=O)c1cc2occc2n1Cc1ccc(F)cc1	24.4	-2.5	15.3*	-1.6
CN(C)CC(=O)N[C@@H]1C[C@@H]2O[C@@H](CO)CC[C@@H]2O[C@@H]1CCc1ccc(C2=CCCCC2)cc1	x	x	x	-1.6
COC(=O)C1=C(C)N(C)C(=NCc2cccc(C(F)(F)F)c2)NC1c1ccccc1C(F)(F)F (centres undefined)	x	x	x	5.6
O=C(Cc1ccc(Cl)cc1)Nc1ccc(-c2nnc(-c3ccco3)o2)cc1	-1.9	-4.2	13.1*	17.3
COC(=O)c1cc(-c2ccc(C)cc2)c(=O)n2c1CCC2	x	x	x	4.5
COc1cc(C(F)(F)F)c(C(=O)N(C)Cc2cccc(Cl)c2)cn1	3.5	-1.5	13.9*	-8.5
SMILES	FAS-TE inh	NadD block	GRIN3A LBD mod	rCAG RNA binder
COC(=O)[C@]12C[C@H](CC(=O)NCc3ccc(C)o3)C(=O)N(Cc3ccc(Cl)cc3Cl)C1=C[C@H](COCc1ccccc1)O[C@@H]2C	x	x	x	8.0
Cc1ccc(NC(=O)c2ccc(CNS(=O)(=O)c3cccc(C(F)(F)F)c3)cc2)cc1	-5.2	-0.5	11.3*	-2.5
Cc1cc(C(=O)COC(=O)c2ccc(NC(=O)CC#N)cc2)c(C)n1-c1ccc(OC(F)F)cc1	16.5	23.8	16.8*	24.7
C#CC1c2ccccc2CCN1CC=C (centres undefined)	x	x	x	0.6
COc1ccc(Cn2c(O)c(C=Nc3ccccc3)c3ccccc3c2=O)cc1	29.7	2.2	-16.9	2.8
Cc1cccc(C)c1Nc1nnc(SCC(=O)Nc2ncc(C(F)(F)F)cc2Cl)s1	20.8	7.0	11.5*	-1.7
O=C(Nc1ccccc1N1CCCC1)c1cccc(S(=O)(=O)N2CCOCC2)c1	0.3	-1.6	-0.9	2.8
Cc1ccc(C(=O)N2CCC3(CC2)Oc2ccc(Cl)cc2C(=O)C32CC(c3ccccc3)=NO2)s1 (centres undefined)	26.6	4.4	-4.7	10.8
